The target of assay [1] is Glutathione peroxidase 1 (Homo sapiens) (UniProt P07203). Description: Primary qHTS Assay for Inhibitors of Recombinant Selenoprotein Glutathione Peroxidase 1 (GPX1) (AID 1845191). For activity, negative = inhibition: % is set by controls: 0 for no effect and ±100 for the full control effect. Note: nearly all actives have a fitted effect of over 65% in size. The method, boiled down:
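NADPH consumption tracked by fluorescence at 340/450 nm between t=0 and t=15 min, room temperature. Final mix: 10 nM GPX1, 100 nM glutathione reductase, 1 mM GSH, 0.5 mM NADPH, 0.5 mM cumene hydroperoxide, 0.01% BSA; 30 min compound–enzyme preincubation.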

Assay [2] addresses Phospholipid hydroperoxide glutathione peroxidase GPX4 (Homo sapiens) (UniProt P36969). Description: Primary qHTS Assay for Inhibitors of Recombinant Selenoprotein Glutathione Peroxidase 4 (GPX4) (AID 1845192). For activity change, negative = inhibition: series mostly up to about 50 µM; % is set by controls: 0 for no effect and ±100 for the full control effect. Note: nearly all actives have a fitted effect of over 65% in size. Put shortly:
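NADPH consumption followed by fluorescence at 340/450 nm, t=0 and after 15 min at room temperature. Reaction started with cumene hydroperoxide (0.5 mM final) after 30 min compound–GPX4 preincubation; final 200 nM GPX4, 100 nM GR, 1 mM GSH, 0.5 mM NADPH.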
(In general: Quantitative high-throughput screening tests each substance at several concentrations.)

The target in assay [3] is Luciferin 4-monooxygenase (Photinus pyralis) (UniProt P08659). Nature of the assay: Primary firefly luciferase (FLuc) qHTS assay for identification of artifact compounds. (AID 1845220).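 For activity change, negative = inhibition: series mostly up to about 54 µM; plate controls were DMSO vehicle for no effect and no enzyme for full effect.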 Note: nearly all actives have a fitted effect of over 60% in size. The method, boiled down:
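Compounds sat 15 min at room temperature with 10 uM luciferin and 10 uM ATP (pH 7.6 Tris acetate). Firefly luciferase (10 nM final) was then added, and luminescence was read 5 min later. Data normalized to no-enzyme and DMSO controls were Hill-fitted.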

Assay [4] is described as follows: Primary fluorescence-based thiol-reactive (MSTI) qHTS assay for identification of artifact compounds. (AID 1845221).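 For activity change, negative = thiol reactive: series mostly up to about 54 µM; thiol-reactive compounds lower the probe fluorescence signal.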 Note: nearly all actives have a fitted effect of over 65% in size. Note: potency is the fitted concentration of half-maximal effect. The method, boiled down:
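One-hour, room-temperature, dark incubation of compound with 4 uM MSTI in PBS (pH 7.4, 2% DMSO) precedes a fluorescence read at 525 nm excitation, 598 nm emission; Hill-equation fitting yields concentration-response values.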

For assay [5], the system named is Nanoluciferase (engineered Oplophorus gracilirostris luciferase). Nature of the assay: Primary Nanoluciferase (NLuc) qHTS assay for identification of artifact compounds. (AID 1845222).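 Note: series mostly up to about 54 µM; 0% = DMSO and -100% = no enzyme.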 Put shortly:
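Luminescence from secreted NLuc (filtered, 1:55-diluted S16 cell medium) read 5 min after Nano-Glo substrate; compounds preincubated 15 min, RT. Hill fits of inhibition normalized to DMSO and no-enzyme.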

Assay [6] in a line: Primary redox qHTS assay for identification of artifact compounds. (AID 1845223).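 Note: 0% = DMSO and 100% = reference compound.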 The method, boiled down: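 Redox-cycling detection via DTT (250 uM final) oxidation coupled to Amplex Red (25 uM)/HRP (250 mU/mL) in HBSS. 15 min preincubation plus 30 min after DTT, room temperature. Ex/Em 525/598 nm; 4-parameter Hill fit against DMSO and 10 uM DA3003.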

Values without a mark were called inactive. Results filed as inconclusive are left out. The source made the active and inactive calls. Calls come from the whole dose curve; as a rule, active = well fitted curve in the direction sought with a large enough effect; inconclusive = small, poorly fitted or top-dose-only effect, or another doubt; inactive = no such curve, though single readings can be large; an effect the other way counts as inactive or inconclusive.

Glutathione peroxidase 1 (Homo sapiens), sequence (P07203 whole entry, looked up): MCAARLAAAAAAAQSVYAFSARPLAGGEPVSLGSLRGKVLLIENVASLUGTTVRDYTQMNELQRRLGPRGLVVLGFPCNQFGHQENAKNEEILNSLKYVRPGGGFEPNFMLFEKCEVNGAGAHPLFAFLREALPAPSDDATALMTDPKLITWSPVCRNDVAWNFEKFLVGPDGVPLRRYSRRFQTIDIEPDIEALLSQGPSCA
Phospholipid hydroperoxide glutathione peroxidase GPX4 (Homo sapiens), sequence (P36969 whole entry, looked up): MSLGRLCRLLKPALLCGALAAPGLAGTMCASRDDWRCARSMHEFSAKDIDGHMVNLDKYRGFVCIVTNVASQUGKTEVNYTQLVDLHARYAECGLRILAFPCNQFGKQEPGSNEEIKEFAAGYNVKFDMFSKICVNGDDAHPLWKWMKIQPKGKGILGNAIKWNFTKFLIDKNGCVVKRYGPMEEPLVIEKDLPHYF

Turning to `O=C1OCc2cc3cccc(O[C@@H]4O[C@H](CO)[C@@H](O)[C@H](O)[C@H]4O)c3c(O)c21`, the Potency entry in assay [1], in assay [2], in assay [3], in assay [5] and in assay [6] was “inactive” each time. For the same compound, the Potency in assay [4] is 1.65 µM (active).

For the compound `Cc1ccc(Cc2c(C)nc3nc(SCC(=O)NCCN4CCNCC4)nn3c2C)cc1`, the Potency entry in assay [1], in assay [2], in assay [3], in assay [4], in assay [5] and in assay [6] was “inactive” throughout.

With `CC1CCC2(C(=O)O)CCC3(C)C(=CCC4C5(C)CCC(O)C(C)(CO)C5CCC43C)C2C1(C)O` (centres undefined), the Potency result in assay [1], in assay [2], in assay [3], in assay [4], in assay [5] and in assay [6] was “inactive” each time.

Regarding `C=C1CC2C(C)(CCC(=O)O)C(C(C)(C)O)CCC2(C)C2C(=O)OC(C)(C(=O)OC)C(=O)C12C` (centres undefined), the Potency result in assay [1], in assay [2], in assay [3], in assay [4], in assay [5] and in assay [6] was “inactive” throughout.

With `CC(C)(C)c1ccc(S(=O)(=O)NCc2ccc(C(=O)Nc3cccnc3)cc2)cc1`, the Potency entry in assay [1], in assay [2], in assay [3], in assay [4], in assay [5] and in assay [6] was “inactive” each time.

With `COc1cc2ncnc(Nc3ccc(F)c(Cl)c3)c2cc1NC(=O)/C=C/CN1CCCCC1`, the Potency entry in assay [1], in assay [2], in assay [3], in assay [4], in assay [5] and in assay [6] was “inactive” each time.

On to `C[C@@H]1CCN(C(=O)N2CCCC2)C[C@@H]1N(C)c1ncnc2[nH]ccc12`, for which the Potency result in assay [1], in assay [2], in assay [3], in assay [4], in assay [5] and in assay [6] was “inactive” throughout.

As for `C=C(C)C(=O)OC1C(OC(C)=O)/C(C=O)=C\CC/C(CO)=C/C2OC(=O)C(=C)C21` (centres undefined), the Potency entry in assay [1], in assay [2], in assay [3], in assay [4], in assay [5] and in assay [6] was “inactive” throughout.

On to `CC(=O)O[C@H]1CC[C@H](C)[C@@]2(C)[C@H](OC(C)=O)c3c(C)coc3C(=O)[C@H]12`, for which the Potency result in assay [1], in assay [2], in assay [3], in assay [4], in assay [5] and in assay [6] was “inactive” throughout.

With `CC1(C)CC[C@]2(C(=O)O[C@@H]3O[C@H](CO)[C@@H](O)[C@H](O)[C@H]3O)CC[C@]3(C)C(=CCC4[C@@]5(C)CC[C@H](O[C@@H]6O[C@H](C(=O)O)[C@@H](O)[C@H](O)[C@H]6O)[C@@](C)(CO)C5CC[C@]43C)C2C1` (some centres undefined), the Potency result in assay [1] and in assay [2] was “inactive” each time. Moreover, the activity change, negative = inhibition in assay [3] is -3.91% [at 11.6 µM]. In addition, in assay [4], the activity change, negative = thiol reactive was 129% [at 11.5 µM]. In addition, in assay [5], the activity, negative = inhibition is -2.6% [at 11.6 µM]. In assay [6], the redox activity (% of DA3003) was 15.6% [at 11.5 µM].

Regarding `O=C(CCc1nnc2n(Cc3ccc(Cl)cc3)c(=O)c3ccccc3n12)NCCC1=CCCCC1`, the Potency result in assay [1], in assay [2], in assay [3], in assay [4], in assay [5] and in assay [6] was “inactive” throughout.

Regarding `CN(C)CCn1cc(S(=O)(=O)c2cccc(F)c2)c2cccnc21`, the Potency entry in assay [1], in assay [2], in assay [3], in assay [4], in assay [5] and in assay [6] was “inactive” each time.

In the case of `CCc1ccc(Cc2ccc3c(c2)[C@]2(OC3)O[C@H](CO)[C@@H](O)[C@H](O)[C@H]2O)cc1`, the Potency result in assay [1], in assay [2], in assay [3], in assay [4], in assay [5] and in assay [6] was “inactive” each time.

As to `Cc1cc(C(=O)Nc2cccc(C(=O)Nc3cccc(C(F)(F)F)c3)c2)on1`, the Potency result in assay [1], in assay [2], in assay [3], in assay [4], in assay [5] and in assay [6] was “inactive” in each case.

Regarding `COC(=O)C1=COC(O[C@@H]2O[C@H](CO)[C@@H](O)[C@H](O)[C@H]2O)[C@H]2[C@@H]1[C@H](OC(=O)CCc1ccc(O)cc1)C[C@]2(C)O` (some centres undefined), the Potency entry in assay [1], in assay [2], in assay [3], in assay [4], in assay [5] and in assay [6] was “inactive” each time.

`C=C[C@@]12COC(=O)C(=C)C1[C@@H](O)[C@H](C(=C)C(=O)OC)[C@@H](OC(=O)C(=C)CO)C2` (some centres undefined): the Potency entry in assay [1], in assay [2], in assay [3], in assay [5] and in assay [6] was “inactive” each time. Moreover, in assay [4], the Potency was 11.6 µM (active).

For `CCN(CC)CCN(Cc1ccc(-c2ccc(C(F)(F)F)cc2)cc1)C(=O)Cn1c(SCc2ccc(F)cc2)nc(=O)c2c1CCC2`, the Potency result in assay [1], in assay [2], in assay [3], in assay [4], in assay [5] and in assay [6] was “inactive” each time.

Regarding `CC(=O)N[C@H]1[C@H](O[C@H]2CC[C@@]3(C)C(CC[C@]4(C)C3CC=C3C5CC(C)(C)CC[C@]5(C(=O)O)[C@H](O)C[C@]34C)C2(C)C)O[C@H](CO[C@@H]2OC[C@H](O)[C@H](O)[C@H]2O[C@@H]2OC[C@@H](O)[C@H](O)[C@H]2O)[C@@H](O)[C@@H]1O` (some centres undefined), the Potency entry in assay [1] and in assay [2] was “inactive” in each case. For the same compound, in assay [3], the activity change, negative = inhibition was -1.17% [at 11.6 µM]. Also, the activity change, negative = thiol reactive in assay [4] is 85% [at 11.5 µM]. For the same compound, the activity, negative = inhibition in assay [5] was 0% [at 11.6 µM]. Moreover, the redox activity (% of DA3003) in assay [6] was 8.12% [at 11.5 µM].

In the case of `CC1COC2(OC3CC4C5CC(O[C@@H]6O[C@H](C)[C@@H](O[C@@H]7O[C@@H](C)[C@H](O)[C@@H](O)[C@H]7O)[C@H](O)[C@H]6O)C6CC(O)CCC6(C)C5CCC4(C)C3C2C)C(O)C1` (some centres undefined), the Potency result in assay [1], in assay [2], in assay [3], in assay [4], in assay [5] and in assay [6] was “inactive” in each case.

Source of the values: PubChem BioAssay (NCATS).
